From PubChem BioAssay
For some of these results: Measured potencies and affinities stand elsewhere. Calls of active or inactive are those of the source.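 Rule for the calls, unless noted: active = compound raising the membrane signal above positive-control mean plus 3 SD in both repeats, and a primary screen hit; inactive = the rest.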

Columns and labels:
[1] = system: TRPC4 beta (transient receptor potential cation channel C4), mouse; assay: activators of mouse TRPC4 channel, confirmation, cell-based, Fluo4 calcium, HEK293 TRPC4beta/mu-opioid, duplicates, 10 µM (AID 2426;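 active = fluorescence ratio normalized to control raised more than 50% in primary screen plus both repeat runs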); settings: Fluo4 calcium fluorescence, at 10 µM; hits give high values
[2] = system: transient receptor potential cation channel C4 beta (TRPC4), mouse; assay: activators of mouse TRPC4 channel, confirmation, cell-based, second round, Fluo4, HEK293 TRPC4beta/mu-opioid, 1 µM (AID 2461;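 active = primary screen active and over 50% activation in each of two duplicate runs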); settings: Fluo4 calcium fluorescence, at 1 µM; hits give high values
[3] = system: TRPC4 (transient receptor potential cation channel C4 beta), mouse; assay: positive allosteric modulators of mouse TRPC4, confirmation, cell-based, second round, Fluo-4, HEK293 TRPC4beta/mu-opioid, 1 µM (AID 2554;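 active = primary screen hit whose fluorescence ratio, in both repeats, exceeds the weak agonist control mean by 3 SD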); settings: DAMGO EC20, Fluo-4 calcium flux, at 1 µM; hits give high values
[4] = system: TRPC4 beta (transient receptor potential cation channel C4), mouse; assay: positive allosteric modulators of mouse TRPC4, confirmation, cell-based, Fluo-4, HEK293 TRPC4beta/mu-opioid (AID 2555;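 active = primary screen hit whose calcium fluorescence ratio, in both repeats, exceeds the weak agonist control mean by 3 SD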); settings: DAMGO EC20, Fluo-4 calcium flux, at 10 µM; hits give high values
[5] = molecular target: Short transient receptor potential channel 4 (Mus musculus) (UniProt Q9QUQ5); assay: inhibitors of mouse TRPC4 channel, confirmation, cell-based, Fluo4, HEK293 TRPC4beta/mu-opioid (AID 2636;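 active = calcium signal cut by more than 3 SD below the full-agonist control yet still positive, in both repeats and the earlier primary screen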); settings: DAMGO, Fluo4 calcium flux, at 10 µM; hits give high values
[6] = molecular target: Short transient receptor potential channel 4 (Mus musculus) (UniProt Q9QUQ5); assay: inhibitors of mouse TRPC4 channel, confirmation, cell-based, second round, Fluo4, HEK293 TRPC4beta/mu-opioid, 1 µM (AID 2637;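 active = calcium signal ratio cut to more than 3 SD under the fully stimulated control mean yet still positive, in both repeats and the primary screen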;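 for inhibition: percent of integrated ratio relative to wells lacking test compound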); settings: Fluo4 calcium flux, DAMGO, at 1 µM; hits give high values
[7] = molecular target: Short transient receptor potential channel 4 (Mus musculus) (UniProt Q9QUQ5); assay: mouse TRPC4 channel activators, dose response, cell-based, HEK293 TRPC4/mu-opioid, Fluo-4 calcium (AID 434937;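 active = primary screen activator hit with a dose response curve and TRPC4 channel activation at any tested dose; inactive = no activation, no dose response, or not a primary hit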)
[8] = molecular target: Short transient receptor potential channel 4 (Mus musculus) (UniProt Q9QUQ5); assay: TRPC4 positive allosteric modulators, dose response, cell-based, HEK293 TRPC4/mu-opioid, Fluo-4 calcium, EC20 DAMGO (AID 434941;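 active = earlier screen potentiator hit that boosts the TRPC4 ion channel at some dose, with a dose response; inactive = no potentiation, no dose response, or not a prior hit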;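 note: calcium entry triggered by an EC20 dose of DAMGO at the co-expressed mu-opioid receptor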)
[9] = molecular target: Short transient receptor potential channel 6 (Mus musculus) (UniProt Q61143); assay: inhibition of mouse TRPC6 channel, confirmation, selectivity assay for TRPC4 inhibitor project, cell-based, HEK293, membrane potential dye, duplicate (AID 434948;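 active = active in primary screen and both duplicates, each dropping signal beyond three positive-control SD with fluorescence still positive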); settings: HEK293 TRPC6, membrane potential dye fluorescence, at 10 µM, stimulated with maximal-effect acetylcholine; hits give high values
[10] = molecular target: Short transient receptor potential channel 6 (Mus musculus) (UniProt Q61143); assay: activation of mouse TRPC6 channel, confirmation, selectivity assay for TRPC4 activator project, cell-based, HEK293, membrane potential dye, duplicate (AID 434950;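 active = membrane potential signal rise above negative control mean plus 3 SD in both duplicates, also active in the earlier TRPC4 screen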); settings: HEK293 TRPC6, membrane potential fluorescence, at 10 µM; hits give high values
[11] = molecular target: Short transient receptor potential channel 6 (Mus musculus) (UniProt Q61143); assay: TRPC6 potentiation by TRPC4 potentiator hits, confirmation, selectivity assay for TRPC4 potentiator project, HEK293 cells, membrane potential dye, duplicate (AID 434952); settings: HEK293 TRPC6, membrane potential dye fluorescence, at 10 µM, maximal acetylcholine added after compound; hits give high values
[12] = molecular target: Short transient receptor potential channel 4 (Mus musculus) (UniProt Q9QUQ5); assay: calcium flux activators in TRPC4/5HT1a cells, counter-screen for TRPC4 activator project, cell-based, second counter screen, HEK293 TRPC4/5HT1a, Fluo-4 (AID 434977;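 active = calcium signal rise above buffer-control mean plus 5 SD in both duplicates, and also a hit in the primary screen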); settings: Fluo-4 calcium flux, at 10 µM; hits give high values
[13] = calcium flux inhibitors in TRPC4/5HT1a cells, confirmation, counter-screen for TRPC4 inhibitor project, cell-based, second counter screen, HEK293 TRPC4/5HT1a, Fluo-4 (AID 434978;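 active = primary screen active whose calcium signal fell more than 3 SD beyond the full-serotonin control mean in both duplicate plates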;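 for outcome: serotonin given first at submaximal then at maximal dose after compound preincubation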); settings: Fluo-4 calcium flux, at 10 µM, serotonin added to trigger calcium flux; hits give high values
[14] = system: TRPC4 (mouse), co-expressed with 5HT1a in HEK293; assay: calcium flux potentiators in TRPC4/5HT1a cells, confirmation, counter-screen for TRPC4 potentiator project, cell-based, second counter screen, HEK293 TRPC4/5HT1a, Fluo-4 (AID 434979;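 active = signal rise over 3 SD above mean of control wells given weak agonist, in both repeats and first screen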); settings: Fluo-4 calcium flux, at 10 µM, serotonin added at its EC20 dose; hits give high values
[15] = calcium flux activation in mu-opioid HEK293 cells, confirmation, counter-screen for TRPC4 activator project, cell-based, HEK293 mu-opioid receptor line (AID 449723;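 active = hit in primary screen, with calcium signal over 5 SD above buffer well mean in both duplicates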;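 note: counter screen cells carry the mu-opioid receptor alone and lack TRPC4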); settings: Fluo-4 calcium fluorescence, at 10 µM; hits give high values
[16] = calcium flux enhancement in mu-opioid HEK293 cells, confirmation, counter-screen for TRPC4 allosteric potentiator project, cell-based, HEK293 mu-opioid receptor line (AID 449724;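 active = calcium signal rise more than 3 SD above the low-dose agonist control mean, in both duplicate plates and the primary screen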); settings: Fluo-4 calcium flux, at 10 µM, compound added before EC20 DAMGO stimulus; hits give high values

Short transient receptor potential channel 6 (Mus musculus), sequence (Q61143 whole entry, looked up): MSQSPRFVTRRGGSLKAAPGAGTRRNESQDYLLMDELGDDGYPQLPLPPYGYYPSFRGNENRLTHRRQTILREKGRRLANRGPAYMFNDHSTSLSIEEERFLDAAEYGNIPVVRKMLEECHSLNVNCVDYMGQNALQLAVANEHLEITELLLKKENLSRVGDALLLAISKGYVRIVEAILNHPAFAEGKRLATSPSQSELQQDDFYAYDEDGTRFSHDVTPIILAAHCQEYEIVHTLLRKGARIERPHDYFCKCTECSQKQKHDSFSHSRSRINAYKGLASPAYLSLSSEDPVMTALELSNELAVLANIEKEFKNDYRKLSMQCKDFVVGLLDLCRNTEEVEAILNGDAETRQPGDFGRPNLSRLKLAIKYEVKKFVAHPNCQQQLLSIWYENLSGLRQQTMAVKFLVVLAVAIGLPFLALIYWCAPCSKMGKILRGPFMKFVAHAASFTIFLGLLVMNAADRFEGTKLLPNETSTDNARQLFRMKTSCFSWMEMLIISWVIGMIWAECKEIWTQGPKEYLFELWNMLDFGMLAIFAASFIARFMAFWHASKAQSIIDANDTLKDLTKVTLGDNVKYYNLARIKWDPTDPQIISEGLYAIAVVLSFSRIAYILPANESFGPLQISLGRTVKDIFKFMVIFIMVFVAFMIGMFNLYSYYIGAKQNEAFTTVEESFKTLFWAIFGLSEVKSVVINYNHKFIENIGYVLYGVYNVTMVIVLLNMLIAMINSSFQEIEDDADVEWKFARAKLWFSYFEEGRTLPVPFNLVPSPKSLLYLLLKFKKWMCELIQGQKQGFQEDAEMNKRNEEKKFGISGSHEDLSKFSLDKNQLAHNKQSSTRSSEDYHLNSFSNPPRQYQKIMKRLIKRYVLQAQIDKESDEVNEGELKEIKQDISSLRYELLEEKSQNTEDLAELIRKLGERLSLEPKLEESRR
Short transient receptor potential channel 4 (Mus musculus), sequence (Q9QUQ5 whole entry, looked up): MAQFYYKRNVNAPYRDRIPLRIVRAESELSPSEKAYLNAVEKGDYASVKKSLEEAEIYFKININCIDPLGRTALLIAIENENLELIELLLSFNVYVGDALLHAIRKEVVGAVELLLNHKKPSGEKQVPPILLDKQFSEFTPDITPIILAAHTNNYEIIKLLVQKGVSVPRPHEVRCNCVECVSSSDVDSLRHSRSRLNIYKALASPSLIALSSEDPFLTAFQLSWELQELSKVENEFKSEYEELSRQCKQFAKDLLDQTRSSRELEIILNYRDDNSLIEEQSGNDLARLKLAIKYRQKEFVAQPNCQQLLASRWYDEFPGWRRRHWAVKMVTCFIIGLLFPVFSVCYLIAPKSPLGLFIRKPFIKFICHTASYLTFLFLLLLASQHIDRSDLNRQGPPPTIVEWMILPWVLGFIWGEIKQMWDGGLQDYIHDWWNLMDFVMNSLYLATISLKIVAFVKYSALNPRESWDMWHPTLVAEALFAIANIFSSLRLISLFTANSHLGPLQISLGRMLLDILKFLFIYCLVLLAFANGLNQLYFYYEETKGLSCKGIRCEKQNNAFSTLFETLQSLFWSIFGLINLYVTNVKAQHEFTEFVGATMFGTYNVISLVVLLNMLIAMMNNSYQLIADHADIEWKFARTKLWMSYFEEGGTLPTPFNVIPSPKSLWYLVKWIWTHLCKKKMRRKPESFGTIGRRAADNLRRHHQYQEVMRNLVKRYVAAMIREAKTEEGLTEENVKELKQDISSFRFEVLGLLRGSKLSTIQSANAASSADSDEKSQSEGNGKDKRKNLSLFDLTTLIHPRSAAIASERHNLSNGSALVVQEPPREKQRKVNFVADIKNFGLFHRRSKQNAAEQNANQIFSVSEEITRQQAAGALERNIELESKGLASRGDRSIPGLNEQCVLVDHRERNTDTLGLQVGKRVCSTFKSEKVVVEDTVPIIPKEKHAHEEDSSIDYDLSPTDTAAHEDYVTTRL

Row | SMILES | outcome [1] | outcome [2] | outcome [3] | outcome [4] | inhibition [5] | inhibition [6] | outcome [7] | outcome [8] | outcome [9] | outcome [10] | outcome [11] | outcome [12] | outcome [13] | outcome [14] | outcome [15] | outcome [16] | outcome [6] | inhibition [13] | outcome [5] | inhibition [9]
1 | CCOc1ccc2c(C)nc(NC3=NC(C)(C)C=C(C)N3)nc2c1 | inactive | inactive | inactive | inactive | 96% (active) | 37% (active) | inactive | inactive | inactive | inactive | inactive | inactive | inactive | inactive | inactive | inactive |  |  |  | 
2 | O=C(CSc1nnc(-c2ccc(Cl)cc2Cl)n1C1CCCCC1)NC1CCS(=O)(=O)C1 (stereo unspecified) | inactive | inactive | inactive | inactive | 82% (active) |  | inactive | inactive | inactive | inactive | inactive | inactive | inactive | inactive | inactive | inactive | inactive |  |  | 
3 | Cc1ccc(C(C(=O)NC(C)(C)C)N(C(=O)CCC(=O)Nc2ccccn2)c2ccccc2F)cc1 (stereo unspecified) | inactive | inactive | inactive | inactive | 61% (active) |  | inactive | inactive | inactive | inactive | inactive | inactive |  | inactive | inactive | inactive | inactive | 28.9% (active) |  | 
4 | CCOc1ccccc1CN1CCC(n2nccc2NC(=O)CCc2ccccc2)CC1 | inactive | inactive | inactive | inactive | 97% (active) | 69% (active) | inactive | inactive | inactive | inactive | inactive | inactive | inactive | inactive | inactive | inactive |  |  |  | 
5 | Cn1nnnc1SCCNCc1ccccc1OCc1ccc(Cl)cc1 | inactive | inactive | inactive | inactive | 88% (active) | 45% (active) | inactive | inactive | inactive | inactive | inactive | inactive |  | inactive | inactive | inactive |  | 23.5% (active) |  | 
6 | O=C(CN1CCCCC1)N=Nc1c(O)[nH]c2ccccc12 | inactive | inactive | inactive | inactive | 80% (active) |  | inactive | inactive | inactive | inactive | inactive | inactive |  | inactive | inactive | inactive | inactive | 33.5% (active) |  | 
7 | CCOc1cc(CNCc2cccs2)ccc1OCC(=O)NC(C)(C)C | inactive | inactive | inactive | inactive | 98% (active) | 49% (active) | inactive | inactive | inactive | inactive | inactive | inactive | inactive | inactive | inactive | inactive |  |  |  | 
8 | Cc1cccc(-c2nnc(SCc3nc4ccccc4[nH]3)n2Cc2ccco2)c1 | inactive | inactive | inactive | inactive | 90% (active) |  | inactive | inactive | inactive | inactive | inactive | inactive |  | inactive | inactive | inactive | inactive | 26.7% (active) |  | 
9 | O=C(CCc1ccccc1)Nc1ccnn1C1CCN(C/C=C/c2ccccc2)CC1 | inactive | inactive | inactive | inactive |  |  | inactive | inactive | inactive | inactive | inactive | inactive |  | inactive | inactive | inactive | inactive | 17.3% (active) | inactive | 
10 | Nc1cc(N2CCCCC2)c([N+](=O)[O-])cc1Cl | inactive | inactive | inactive | inactive | 88% (active) | 42% (active) | inactive | inactive | inactive | inactive | inactive | inactive | inactive | inactive | inactive | inactive |  |  |  | 
11 | CC(C)n1c(NCc2c[nH]c3ccccc23)nc2ccccc21 | inactive | inactive | inactive | inactive | 50% (active) |  | inactive | inactive |  | inactive | inactive | inactive |  | inactive | inactive | inactive | inactive | 26.4% (active) |  | 33.5% (active)
12 | Cc1cc(-c2csc3ncnc(N4CCN(C)CC4)c23)cc(C)c1C | inactive | inactive | inactive | inactive | 84% (active) | 49% (active) | inactive | inactive | inactive | inactive | inactive | inactive |  | inactive | inactive | inactive |  | 16.6% (active) |  | 
13 | COc1ccc(/C=C2/SC(=S)N(CCCC(=O)Nc3ccccc3C(=O)O)C2=O)cc1 | inactive | inactive | inactive | inactive | 81% (active) | 48% (active) | inactive | inactive | inactive | inactive | inactive | inactive |  | inactive | inactive | inactive |  | 36.7% (active) |  | 
14 | CCCCn1c(NCc2ccc(N(C)C)cc2)nc2ccccc21 | inactive | inactive | inactive | inactive | 93% (active) | 50% (active) | inactive | inactive |  | inactive | inactive | inactive |  | inactive | inactive | inactive |  | 24.4% (active) |  | 51.5% (active)
15 | Cc1ccn2cc(CCNC(=O)c3ccc(Br)o3)nc2c1 | inactive | inactive | inactive | inactive | 89% (active) |  | inactive | inactive | inactive | inactive | inactive | inactive |  | inactive | inactive | inactive | inactive | 34.1% (active) |  | 
16 | O=C(O)CN1C(c2ccccc2O)Nc2ccc(Br)cc2C1c1ccccc1 (stereo unspecified) | inactive | inactive | inactive | inactive | 96% (active) | 45% (active) | inactive | inactive | inactive | inactive | inactive | inactive |  | inactive | inactive | inactive |  | 13.5% (active) |  | 
